Among all 69,000 compounds or so, about 8,600 (12%) showed an effect of 50% or more. For the sample, strong results were picked, then their nearest neighbours and some compounds at random.

This assay has as its system Plasmodium berghei. The assay can be described thus: Screen against P. berghei liver stage (PbLuc), transformed with Luciferase, at 10uM. The conditions noted are these: tested at 10 uM. The class given is functional, HepG2.
Take `OCCNc1cc(-c2ccccc2)ncn1`: the INHIBITION stood at 47.1%.

As for `CCN(CC)C(=O)CCNC(=O)N(C)Cc1ccc(SC)c(OC)c1`, the INHIBITION is recorded as 8.97%.

As for `Cc1ccsc1C(=O)N1CCc2ncnc(NC(C)C)c2CC1`, the INHIBITION is listed as 19.4%.

Regarding `Cc1ccc(NC2CCN(C(=O)c3cccc4cccnc34)CC2)nn1`, the INHIBITION came out at 11.9%.

As to `O=C(C1CCOC1)N1C[C@H]2CN(Cc3ccncc3)C(=O)[C@H]2C1` (some centres not stated), the INHIBITION is recorded as -22.2%.

As for `Fc1cccc(Cl)c1Cn1ncnc1CSCCN1CCCC1`, the INHIBITION is 39.9%.

For `CCc1nc(C(=O)N2CCCC2)nn1-c1c(Cl)cccc1Cl`, the INHIBITION is 48.4%.

With `CCOCCCNC(=O)Cc1cccs1`, the INHIBITION was found to be 30.8%.

For the molecule `Cc1nc([C@@H]2C[C@H]3CN(Cc4ccc5c(c4)OCO5)C[C@H]3O2)no1`, the INHIBITION stood at 29.4%.

As for `N#Cc1cnc(N2CCC3(CC2)OCCO3)nc1N`, the INHIBITION was 1.61%.

Turning to `CCc1nc(C2CCCN2CC(=O)NCCOc2ccccc2)no1` (configuration not stated), the INHIBITION was -2.95%.

In the case of `Cc1cccc(C(C)(C)NC(=O)CCS(C)(=O)=O)c1`, the INHIBITION turned out to be 51%.

In the case of `COc1cccc(CNc2c(C)nn(C(C)C)c2C)c1`, the INHIBITION came out at 31.3%.

Consider `NC(=O)CN1CCC(c2noc3cc(F)ccc23)CC1`, for which the INHIBITION amounted to 18.7%.

For the molecule `CCN1CCC(NC(=O)CNC(C)Cn2cccn2)CC1` (configuration not stated), the INHIBITION came to 88.6%.

As to `Cc1cc(-c2cnc(C)nc2CN(C)C(=O)c2cc(C3CC3)on2)on1`, the INHIBITION is given as -18.9%.

Take `CNC(=O)c1cccnc1NCCOc1ccccc1`: the INHIBITION is -81.6%.

`CC1(c2ncc(CN3CCSCC3)cn2)CCCCO1` (configuration not stated): the INHIBITION is recorded as 40.95%.

Regarding `Cc1nc(Cn2c3c(ccc2=O)CC(NC(C)C)CC3)cs1` (configuration not stated), the INHIBITION amounted to 13.6%.

As to `CC(C)OCCN1CCc2cncnc2C1`, the INHIBITION was 24.4%.

As for `C[C@@H](CO)Nc1cc(-c2cn[nH]c2)ncn1`, the INHIBITION was 20.4%.

As to `COc1cccc(CNc2cccnc2-n2cccn2)c1OC`, the INHIBITION turned out to be 17.3%.

On to `COCC1COCCC12CCN(C(=O)Cc1ccc(F)cc1)CC2` (configuration not stated), for which the INHIBITION is listed as 0.542%.

Regarding `CC(C)n1cnnc1CN(C)C(=O)c1ccccc1N1CCOCC1`, the INHIBITION came out at 7.92%.

For `CC(C)OC(=O)[C@@H]1CCN(C(=O)c2ccccn2)[C@@H]1c1ccc(F)cc1`, the INHIBITION is recorded as -18.8%.

With `COC(=O)CCC(=O)N1CCC2(CN(Cc3ccc(Cl)cc3)C2)C1`, the INHIBITION is recorded as -26.1%.

In the case of `Cc1n[nH]c(CCC(=O)N2CCOC(Cc3ccc(F)cc3)C2)c1C` (configuration not stated), the INHIBITION was determined as 55.4%.

As to `COc1c(CNCCc2c[nH]c3ccccc23)c(C(C)C)nn1C`, the INHIBITION was 22.5%.

In the case of `O=C(NC1CC1)c1cc(NC(=O)N2CCCC2)ccc1Cl`, the INHIBITION is 31.9%.

Consider `Cc1nn(C)c(Cl)c1CNCc1cccnc1N1CCCCC1`, for which the INHIBITION stood at -13%.

In the case of `CS(=O)(=O)N1Cc2ccnn2CC(C(=O)NCc2cccnc2)C1` (configuration not stated), the INHIBITION is recorded as 77.4%.

On to `CNc1cncc(C2CCCN2C(=O)Cn2c(=O)oc3ccccc32)n1` (configuration not stated), for which the INHIBITION was found to be 23.4%.
